Experimental data as given in PubChem BioAssay (NCATS).
Results filed as inconclusive are left out. A call without a number means that no potency is given here. The source made the active and inactive calls. Calls come from the whole dose curve; as a rule, active = well fitted inhibition curve with a large enough effect; inconclusive = small, poorly fitted or top-dose-only effect; inactive = flat fitted curve, though single readings scatter.

Molecular target: Glutathione peroxidase 1 (Homo sapiens) (UniProt P07203)
Experiment: Primary qHTS Assay for Inhibitors of Recombinant Selenoprotein Glutathione Peroxidase 1 (GPX1) (AID 1845191); note: nearly all actives have a fitted effect of over 65% in size
Settings: recombinant GPX1, GR-coupled NADPH fluorescence, 15 min; series mostly up to 48.8 µM
Outline: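 GR-coupled assay: compounds preincubated 30 min at room temperature with GPX1, then reaction started with CHP; final 10 nM GPX1, 1 mM GSH, 0.5 mM CHP, 0.5 mM NADPH, 100 nM GR, 0.01% BSA, pH 7.5 Tris buffer. NADPH fluorescence (340/450 nm) read at 0 and 15 min.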
Potency is the fitted concentration of half-maximal effect.

Sequence of Glutathione peroxidase 1 (Homo sapiens) (P07203 whole entry, looked up): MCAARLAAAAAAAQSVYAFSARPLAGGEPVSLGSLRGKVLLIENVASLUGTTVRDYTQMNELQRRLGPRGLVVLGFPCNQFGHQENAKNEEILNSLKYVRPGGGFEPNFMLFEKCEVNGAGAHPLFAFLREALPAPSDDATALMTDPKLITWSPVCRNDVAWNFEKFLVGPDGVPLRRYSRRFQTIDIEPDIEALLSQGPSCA

SMILES | Potency
COC(=O)CCC[N+](C)(C)C | inactive
O=[N+]([O-])c1c(Cl)cccc1-c1c[nH]cc1Cl | inactive
O=P(O)(O)OP(=O)(O)O | inactive
CNC(=O)c1c(I)c(C(=O)NCC(=O)Nc2c(I)c(C(=O)O)c(I)c(C(=O)NCCO)c2I)c(I)c(N(C)C(C)=O)c1I | inactive
CC(C)(C)NCC(O)c1ccc(O)c(CO)n1 (stereo unspecified) | inactive
FC(F)OC(Cl)C(F)(F)F (stereo unspecified) | inactive
Cc1cc(=O)c(C(=O)N[C@@H](C(=O)N[C@@H]2C(=O)N3C(C(=O)O)=C(CSc4nnnn4C)CS[C@H]23)c2ccc(O)cc2)c[nH]1 | 12.8 µM (active)
CC(C)(C)NCC(O)CSc1nc(-c2ccc(C(N)=O)s2)cs1 (stereo unspecified) | 22.7 µM (active)
NC(=O)c1ccc[n+]([C@@H]2O[C@H](COP(=O)([O-])OP(=O)(O)OC[C@H]3O[C@@H](n4cnc5c(N)ncnc54)[C@H](O)[C@@H]3O)[C@@H](O)[C@H]2O)c1 | inactive
c1ccc2ccccc2c1 | inactive
O=C(O)c1cc(N=Nc2ccc(O)c(C(=O)O)c2)ccc1O | inactive
CN(C)CCC=C1c2ccccc2C(C)(C)c2ccccc21 | inactive
Cc1cc(O)c2c(c1)O[C@@]1(C)CC[C@H]3C(C)(C)CCCC34CO[C@@H]2[C@H]41 (stereo partly specified) | inactive
CCCC1C(=O)N2C(N(C)C)=Nc3ccc(C)cc3N2C1=O (stereo unspecified) | inactive
COc1ccc(-c2noc(CC(=O)O)c2-c2ccc(OC)cc2)cc1 | inactive
C=CC1=C(C(=O)O)N2C(=O)[C@@H](NC(=O)/C(=N\O)c3csc(N)n3)[C@H]2SC1 (stereo in doubt) | 11.4 µM (active)
